Results filed as inconclusive are left out. Activity calls are given as the source filed them. Calls follow the shape of the dose curve; as a rule, active = well fitted inhibition curve with a large enough effect; inconclusive = small, poorly fitted or top-dose-only effect, or effect the other way; inactive = flat fitted curve, though single readings scatter.

The experiment is described as follows: Secondary Assay for General miRNAs Modulators and/or Inhibitors/Activators of miR-21: miR-30 Firefly Luciferase Assay. As to conditions: HeLa miR-30 FLuc reporter, luminescence, 48 h; series mostly up to 38.3 µM. From the text:
MLSCN Grant: 1 R21 NS059478-01 Assay Provider: Qihong Huang, The Wistar Institute NCGC Assay Overview: MicroRNAs (miRNAs) are endogenously encoded small (~20-25 nucleotides), nonprotein-coding RNAs that are involved in post-transcriptional repression of target messenger RNAs (mRNAs) (Le and Hannon, 2004). Estimated to be involved in the regulation of 30% of all protein-coding mRNAs (Filipowicz et al., 2008), miRNAs play a significant role in many biological processes including cellular differentiation and tissue development (Ghildiyal and Zamore, 2009). […] Compounds active in the miR-21 FLuc assay were clustered using Leadscope and active chemical series were prioritized based on chemical properties, potential for medicinal chemistry optimization, and SAR. Within each chemical series, representative compounds were re-acquired to test for activity in a secondary assay based on the quality of their CRC, efficacy, and potency. The secondary assay to determine if compounds active in the miR-21 FLuc assay were potentially specific for miR-21 and were not general modulators of the miRNA pathway was another cell-based FLuc reporter gene assay, this time targeting miR-30. Compounds found active in both the miR-21 FLuc and miR-30 FLuc assays are not considered miR-21 specific compounds, and may be general miRNA modulators.
NCGC Assay Protocol Summary: Reagents: HeLa cells stably expressing firefly luciferase (FLuc) under the control of a CMV promoter (upstream) and a miR-30 binding sequence directly downstream of the gene. These cells also stably express miR-30. Control compounds used were compound C3 (provided by collaborator), N6-phenyladenosine (MP Biomedicals, 0215379625), and DMSO. Assay Summary: 6uL of HeLa miR-30-FLuc cells in assay buffer (DMEM, Invitrogen #21063-029; 10% FBS, HyClone #SH30071.03) were dispensed at 1000cells/well (1.7 x 10^5 cells/mL) into Greiner solid-white TC-treated 1536-well plates using a Multidrop Combi (Thermo Fisher Scientific). Plates were incubated for one hour at 37 degree Celsius, 95% humidity, 5% CO2. These assay plates were then treated with 23nL of compound or DMSO using a Kalypsys pin tool, which allows for delivery of a 24-point titration of each compound to the assay plate, with a final compound concentration ranging from approximately 40uM to 5pM. Assay plates were then incubated for 48 hours. After incubation, plates were allowed to come to RT for one hour prior to delivery of 3uL of 3X luciferase detection reagent. After a 15 minute incubation to allow for cell lysis, luciferase activity was measured using a ViewLux CCD imager (PerkinElmer), with an average exposure time of 2-12 seconds. Keywords: NIH Roadmap, MLPCN, MLSMR, qHTS, miR-21, miR-30, microRNA, firefly luciferase, FLuc.
As to `COc1ccc(NC(=O)c2ncn(-c3ccccc3)n2)cc1Cl`, the Potency is 14.2 µM (active).

With `Cc1ccc(-c2nc(NCc3ccco3)n(S(C)(=O)=O)n2)cc1`, the Potency was 11.3 µM (active).

For `Cc1c(-c2nsc(NC(=O)c3cccs3)n2)nnn1-c1ccc(F)cc1`, the Potency was 0.895 µM (active).

Turning to `c1ccc(CSc2nnc3ccc(-c4cccs4)nn23)nc1`, the Potency is 11.3 µM (active).

`Nc1c(C(=O)Nc2ccccc2Br)sc2nc(-c3cccs3)ccc12`: the Potency result was “inactive”.

Regarding `O=C(CSc1nnc(-c2ccccn2)o1)Nc1cccc(Cl)c1`, the Potency is 1.13 µM (active).

For the compound `O=C(CSc1nnc(-c2ccc(C(F)(F)F)cn2)o1)Nc1cccc(Cl)c1`, the Potency is 2.83 µM (active).

`COc1ccc(-c2csc(NC(=O)COC(=O)c3ccc(Br)o3)n2)cc1`: the Potency was 2.25 µM (active).

`Clc1ccc(-n2ncc3c(NCc4ccccn4)ncnc32)cc1`: the Potency was 12.6 µM (active).

For the compound `COc1ccc(NCc2cccn2-c2nnc(N3CCC(C)CC3)s2)c(OC)c1`, the Potency was 1.79 µM (active).

For the compound `Cc1ccccc1OCCn1cnc2c(N)ncnc21`, the Potency result is “inactive”.

On to `Nc1c(-c2nc(-c3ccccc3Cl)no2)nnn1-c1ccccc1F`, for which the Potency is 0.4 µM (active).

In the case of `Cc1ccc(-c2nsc(SCC(=O)Nc3ccc4c(c3)OCO4)n2)cc1`, the Potency is 11.3 µM (active).

Regarding `Cc1cc(C)n2c(SCc3ccccc3Cl)nnc2n1`, the Potency is 14.2 µM (active).

With `O=C(CSc1nnc(-c2ccc(O)cc2)o1)Nc1ccccc1Br`, the Potency is 1.13 µM (active).

Regarding `COc1cccc(NC(=O)CSc2nnc(-c3cccs3)o2)c1`, the Potency was 5.65 µM (active).

For `COc1cc(-c2nc3cnccn3c2Nc2ccc(C(C)C)cc2)ccc1O`, the Potency was 2.25 µM (active).

Take `COc1ccc(CNc2nc(-c3ccco3)nn2C(=O)CC(C)C)cc1`: the Potency is 11.3 µM (active).

As to `CCc1ccc(-n2nnc(-c3nc(-c4cccs4)no3)c2N)cc1`, the Potency is 1.42 µM (active).

For the compound `Cc1cc(C)cc(NC(=O)CSc2nnc(CNC(=O)c3ccco3)o2)c1`, the Potency result was “inactive”.

Consider `COc1ccccc1C(=O)n1nc(-c2ccco2)nc1NCc1ccc(Cl)cc1`, for which the Potency was 7.98 µM (active).

For `Cc1c(-c2nnc(SCC(=O)Nc3ccccc3F)o2)nnn1-c1ccc(F)cc1`, the Potency is 4 µM (active).

As for `Cc1ccccc1Nc1nc(N)nc(CN(C)c2ccccc2)n1`, the Potency was 12.6 µM (active).

In the case of `CCC(=O)n1nc(-c2cccnc2)nc1NCc1ccc(F)cc1`, the Potency entry was “inactive”.

As to `CCS(=O)(=O)n1nc(-c2ccccc2)nc1NCc1ccco1`, the Potency result was “inactive”.

In the case of `COCC(=O)Nc1c(C(=O)Nc2ccc3c(c2)OCCO3)oc2ccccc12`, the Potency was 0.634 µM (active).

For `Cc1cccc(-c2nnc(SCC(=O)Nc3ccc(C)c(C)c3)o2)c1`, the Potency was 3.18 µM (active).

In the case of `O=C(COc1ccccc1F)Nc1ccc(-c2nc3ccccc3s2)cc1`, the Potency is 3.18 µM (active).

On to `Cc1cccc(-c2nsc(SCC(=O)Nc3ccc4c(c3)OCO4)n2)c1`, for which the Potency is 22.5 µM (active).

`Cc1cccc(-n2nnc(-c3nc(-c4cccs4)no3)c2N)c1`: the Potency was 0.798 µM (active).

Turning to `COc1ccc(-c2nc(SCc3ccccc3)n(S(C)(=O)=O)n2)cc1`, the Potency was 11.3 µM (active).

Turning to `NC(=O)c1ccccc1NC(=O)c1ccc(-c2ccc(Br)cc2)o1`, the Potency is 1.13 µM (active).

In the case of `Cc1cc(SCC(=O)Nc2nsc(-c3ccc(C(C)(C)C)cc3)n2)nc2ccccc12`, the Potency is 2 µM (active).

Turning to `Cc1c(-c2nc(-c3ccc(C(F)(F)F)cc3)no2)n(C)oc1=O`, the Potency was 0.503 µM (active).

Consider `COc1ccc(-c2nnc(SCC(=O)Nc3cccc(F)c3)s2)cc1`, for which the Potency was 8.95 µM (active).

Take `O=C(CSc1nnc(-c2ccncc2)o1)Nc1nncs1`: the Potency entry was “inactive”.

In the case of `CCc1nonc1NC(=O)c1oc2cc(C)c(C)cc2c1C`, the Potency was 3.18 µM (active).

Turning to `Cc1cc(C)cc(NC(=O)CSc2nnc(-c3ccccc3C)o2)c1`, the Potency was 11.3 µM (active).

In the case of `COc1ccc(-n2nnc(-c3nc(-c4cccs4)no3)c2N)cc1OC`, the Potency entry was “inactive”.

Turning to `N#Cc1cc2cc3c(cc2nc1SCC(=O)N1CCOCC1)OCO3`, the Potency is 0.798 µM (active).

The values are drawn from PubChem BioAssay AID2507 (National Center for Advancing Translational Sciences (NCATS), 2010).
